A selection: hits, their analogues and other compounds. The true share with any hit is near 10%.
GLS inhibitor: qHTS for Inhibitors of Glutaminase (GLS); Glutaminase kidney isoform, mitochondrial (Homo sapiens), O94925; 410,000 compounds, 0.21% hits; AID 624170, 2012; Potency, µM (doses to about 45.5 µM), inactives show at the highest dose activity change, negative = inhibition, usual class: inhibitors; GLS enzymatic activity, qHTS titration; note: % is set by controls: 0 for no effect and ±100 for the full control effect
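Compounds were pin-transferred onto hKGA, after which L-glutamine (1 mM solution) and a detection mix of glutamate oxidase, HRP and Amplex Red were added. Initial and 30 min RT fluorescence reads were collected.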
G9a block: qHTS Assay for Inhibitors of Histone Lysine Methyltransferase G9a. G9a H3K9 monomethylation, AlphaScreen, 2 h. Potency, µM (highest dose often 102 µM), for the others: at the top dose activity, negative = inhibition, actives largely listed as inhibitors. 350,000 compounds, 8.8% hits; note: % is set by controls: 0 for no effect and ±100 for the full control effect; nearly all actives have a fitted effect of over 75% in size
Target sequence (Q96KQ7 913-1193 limits assumed): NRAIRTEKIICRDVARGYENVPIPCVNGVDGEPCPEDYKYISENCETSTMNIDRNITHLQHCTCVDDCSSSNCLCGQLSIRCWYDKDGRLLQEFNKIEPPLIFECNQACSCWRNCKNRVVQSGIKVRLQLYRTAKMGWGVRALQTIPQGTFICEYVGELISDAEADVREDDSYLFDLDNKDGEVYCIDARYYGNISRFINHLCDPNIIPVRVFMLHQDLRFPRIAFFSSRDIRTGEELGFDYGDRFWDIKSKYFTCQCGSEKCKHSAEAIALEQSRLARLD
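Chemiluminescent proximity detection of H3K9 monomethylation, read after 10 min bead incubation in the dark. Reaction: 20 nM G9a, 500 nM biotin-H3K9 peptide, 20 uM SAM cofactor, 2 h, room temperature, following 15 min enzyme-compound preincubation.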
HP1b binding inh: HTS for Inhibitors of HP1-beta Chromodomain Interactions with Methylated Histone Tails. Chromobox protein homolog 1 (Homo sapiens), P83916. AlphaScreen HP1-beta / biotin-H3K9me3 peptide binding. Potency, µM (titrated, usually from 114 µM), for inactives: top-dose activity change, negative = inhibition, hits mostly inhibitors. 390,000 compounds, 0.56% hits. AID 540317, 2011; note: nearly all actives have a fitted effect of over 70% in size
Target sequence (P83916 whole entry, looked up): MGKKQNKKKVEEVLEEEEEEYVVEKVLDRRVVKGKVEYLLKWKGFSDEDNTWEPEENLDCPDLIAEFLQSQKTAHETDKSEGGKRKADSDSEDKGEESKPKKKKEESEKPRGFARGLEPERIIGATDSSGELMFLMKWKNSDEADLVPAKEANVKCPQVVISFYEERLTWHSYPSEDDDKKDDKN
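HP1-beta protein (50 nM final) preincubated 30 min at room temperature with biotinylated H3(1-18)K9me3 peptide (50 nM) in PBS pH 7.4, 0.01% Tween-20, then compound added for 30 min. AlphaScreen streptavidin donor/nickel chelate acceptor beads (10 ug/mL final), 30 min dark, luminescence read.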
JMJD2A Tudor inh: qHTS Assay for Inhibitors of JMJD2A-Tudor Domain; Lysine-specific demethylase 4A (Homo sapiens), O75164; AlphaScreen JMJD2A-Tudor / H3K4me3 peptide binding; Potency, µM (titrated, usually from 114 µM), for inactives: at the highest dose activity change, negative = inhibition, hits mostly inhibitors; 390,000 compounds, 4.4% hits; AID 504339, 2011; note: % is set by controls: 0 for no effect and ±100 for the full control effect; nearly all actives have a fitted effect of over 50% in size
BAZ2B inh: qHTS Assay for Inhibitors of BAZ2B | Bromodomain adjacent to zinc finger domain protein 2B (Homo sapiens), Q9UIF8 | AlphaScreen BAZ2B-H3K14Ac peptide displacement | Potency, µM (highest dose often 114 µM), without a hit: at the top dose activity change, negative = inhibition, most hits filed as inhibitors | 360,000 compounds, 4.4% hits; note: % is set by controls: 0 for no effect and ±100 for the full control effect; nearly all actives have a fitted effect of over 60% in size
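Compounds, titrated to a top concentration of 110 uM, were incubated 30 min at room temperature with preformed BAZ2B/acetyl-K14 H3 peptide complex (50 nM each). Proximity signal was measured by AlphaScreen after 20 min with beads.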
An asterisk follows results filed as active; u = inconclusive; x = not tested or not shown; [ ] = another dose, or the depositor's remark. Calls come from the whole dose curve; as a rule, active = well fitted curve in the direction sought with a large enough effect; inconclusive = small, poorly fitted or top-dose-only effect, or another doubt; inactive = no such curve, though single readings can be large; an effect the other way counts as inactive or inconclusive. Potency is the fitted concentration of half-maximal effect.

SMILES	GLS inhibitor	G9a block	HP1b binding inh	JMJD2A Tudor inh	BAZ2B inh
O=C(O)CCC1(CCC(=O)O)CCCC(CCC(=O)O)(CCC(=O)O)C1=O	0%	x	17%[57 µM]	3%	x
CC(C)c1ccc([C@@H]2O[C@H](CCc3ccccc3)CC3=C2C(=O)OC(C)(C)O3)cc1	-16%	x	x	x	x
CCc1nn(CC(=O)Nc2ccc(NC(C)=O)cc2)c(=O)c2cc3sccc3n12	2%	-33%[59 µM]	20%	-15%	-8%
CCCC(C(=O)NC1=NCCS1)c1ccccc1 (stereo not drawn)	0%	-4%	32%	-12%	x
O=C(COC(=O)c1ccc(O)cc1)Nc1ccc(N2CCCCC2)cc1	40%	45µM*	-19%	u	u
CCCCCCCC/C=C\CCCCCCCC(=O)OC[C@@H](O)[C@H]1OC[C@H](O)[C@H]1O	5%	x	x	x	x
CCOC(=O)C1CCCN(Cc2nc(N)nc(Nc3ccc(OC)cc3)n2)C1 (stereo not drawn)	41%	-8%[12.7 µM]	-22%	20µM*	u
CCc1ccccc1NNC(=O)CCc1ccccc1	u	28µM*	19%	-7%	-3%
CCc1cc(/C(Cc2ccccn2)=N\Nc2ccccc2)c(O)cc1O	0%	2.5µM*	u	u	50µM*
CN(CCOc1ccccc1)CC(O)COCc1ccccc1F (stereo not drawn)	7%	10µM*	u	u	71µM*
CCN1CCN(C2=C(NS(=O)(=O)c3ccc(C)cc3)C(=O)c3ccccc3C2=O)CC1	8%	40µM*	6%	-35%	u
O=C(Nc1cc(S(=O)(=O)N2CCOCC2)ccc1N1CCCCC1)c1ccccc1Br	27%	x	u	-32%	x
O=Cc1cc([N+](=O)[O-])ccc1N1CCN(Cc2ccc3c(c2)OCO3)CC1	0%	45µM*	7%	u	u
CC(=O)c1ccc(-c2ccc(C(=O)NC3CCCCCC3)o2)cc1	-2%	50µM*	27%	-5%	-22%
CN(C)c1ccc(/C=N/NC(=O)C(O)(c2ccccc2)c2ccccc2)o1	6%	7.9µM*	0%	u	-26%
CC1C(=O)N2CCCc3cc(S(=O)(=O)Nc4ccccc4F)cc1c32 (stereo not drawn)	-13%	-27%	23%	-9%	7%
Cc1cccc(N(O)C(=O)Nc2cccc(Cl)c2)c1	u	x	16%	1%	-2%
CC1=C(C(=O)OCc2ccccc2)C(c2ccc(-c3ccccc3)cc2)NC(=O)N1CCCCCC(=O)O (stereo not drawn)	9%	35µM*	9%	u	50µM*
CCNc1c([N+](=O)[O-])ncn1C	4%	2%[59 µM]	24%	-5%	-16%
Oc1ccc(O)c(-c2cnns2)c1	u	u	8.9µM*	3.2µM*	-7%
N=c1c2c(ncn1Cc1ccco1)Oc1c(ccc3ccccc13)C2c1ccccc1 (stereo not drawn)	-8%	-1%[2.33 µM]	u	u	50µM*
CC1(NC(=O)CCc2nc3ccccc3c(=O)[nH]2)CCS(=O)(=O)C1 (stereo not drawn)	-14%	x	30%	-22%	-3%
Cc1ccc(C2C3=C(CC(C)(C)CC3=O)Nc3onc(C)c32)cc1 (stereo not drawn)	10%	-16%[59 µM]	48%	3%	u
NC1=NC(=O)/C(=C/c2cn(Cc3ccccc3)c3ccccc23)S1	-2%	50µM*	1%	-35%	u
Cc1cccc(C)c1-n1c(C)cc(/C=N\NC(=O)CC(=O)NC2CCCCC2)c1C	3%	-4%[59 µM]	u	u	50µM*
SMILES	GLS inhibitor	G9a block	HP1b binding inh	JMJD2A Tudor inh	BAZ2B inh
CCC1(C)NC(=O)N(CC(=O)Nc2sc3c(c2C(=O)OC)CCCCC3)C1=O (stereo not drawn)	0%	50µM*	-24%	u	-26%
COc1ccc(-c2nc(CCNC(=O)c3ccccc3)cs2)cc1OC	6%	5%[59 µM]	28%[57 µM]	-1%	-1%
Cc1sc2ncnc(N(C)CCc3ccccn3)c2c1C	37%	-140%[59 µM]	18µM*	1.4µM*	25µM*
Cc1ccc(S(=O)(=O)Nc2cc(Cl)c3oc4c(c3c2)CCCC4)cc1	1%	-28%[59 µM]	11%	-19%	-37%
CC1CCN(C(=O)Nc2ccc3nc(-c4ccco4)c(-c4ccco4)nc3c2)CC1	x	x	11µM*	13µM*	x
Cc1cc(C)n(-c2nc3ccccc3nc2Nc2ccc3c(c2)OCO3)n1	6%	42%[59 µM]	106%	20%	32%
COc1ccc(CNC(=O)c2nn(-c3ccccc3)cc2OC)cc1	5%	11%	13%	-12%	-3%
CCn1c(C)cc(/C=C2/SC(=S)NC2=O)c1C	-2%	u	9%	-22%	-37%
Cc1nc(S(=O)(=O)N(C)Cc2ccccc2)c(C#N)c(C)c1Cl	8%	7%[0.501 µM]	53%	6%	5%
Cc1ccc(C)c(CSc2nc(-c3ccccc3F)nc3c2Cc2c(CO)cnc(C)c2O3)c1	0%	2%[59 µM]	56%	-6%	-16%
O=C(O)c1cccnc1Cl	-9%	u	56%	-2%	u
O=[N+]([O-])c1ccc(N/N=C\c2cccn2-c2ccccc2)nc1	14%	u	u	40µM*	u
C#CCOCCOCCOCCNc1nc(N2CCN(C(=O)C([C@@H](C)O)n3cc([C@@H](N)CCCCN)nn3)CC2)nc(N2CCN(C(=O)[C@H](CO)n3cc([C@@H](N)C(C)C)nn3)CC2)n1 (stereo partly drawn)	-4%	x	25%	79µM*	x
COc1ccc(-c2[nH]ncc2CN2CCN(c3ccc(F)cc3)CC2)cc1	15%	50µM*	16%	-32%	u
CCOc1ccc(OCC)c(NC(=O)C2CCCN(S(=O)(=O)c3cc(Br)cc4c3N(C(=O)CC)CC4)C2)c1 (stereo not drawn)	-3%	-19%[59 µM]	29%	-5%	0%
C=C1CCC[C@]2(C)C[C@H]3OC(=O)C(CNCCN(CC)CC)[C@H]3CC12 (stereo partly drawn)	-18%	27%[0.501 µM]	u	1.8µM*	25µM*
Cc1cccc(C(=O)NC(=S)NNC(=O)Cc2ccccc2)c1	23%	7.1µM*	1%[57 µM]	-30%	2%
C[C@H]1CN([C@@H](C)CO)C(=O)CCCn2nncc2CO[C@@H]1CN(C)C(=O)c1ccc2ccn(C)c2c1	-8%	x	x	x	x
COCCn1c(=O)c2c(nc3n2CC(C)CN3Cc2ccccc2)n(C)c1=O (stereo not drawn)	7%	15%	52%	-27%	-15%[57.1 µM]
COc1ccc2c(c1)oc(=O)c1cc(OC)ccc12	1%	-17%[59 µM]	14%	-24%	u
Cc1ccc(-c2c(C)n3c4c(=O)n(C)c(=O)n(C)c4nc3n2CCCO)cc1	-5%	u	7%	-33%	u
O=C(NC1CCC(O)CC1)c1ccc(-c2ccc(Cl)cc2)o1 (stereo not drawn)	-2%	u	15%	-26%	-32%
COc1ccc(CN2C(=O)c3cccnc3C2O)cc1 (stereo not drawn)	u	u	-23%	u	40µM*
